Screening results as filed in PubChem BioAssay.
Sampled rows, rich in hits. Any-hit rate of the full collection: about 2.3%.
POLB inh – qHTS Assay for Inhibitors of DNA Polymerase Beta. P06746. Pol beta primer extension/strand displacement, fluorescence kinetic. Potency, µM (highest dose often 114 µM), for inactives: at the top dose activity change, negative = inhibition, usual class: inhibitors. 340,000 compounds, 1.3% hits; also: % is scaled to controls: 0 for no effect and ±100 for the full control effect
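Pol beta (10 nM) was preincubated with compound for 15 min at room temperature. The reaction was then started with 50 nM substrate and read immediately and after a further 10 min at room temperature.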
POLK inh – qHTS for Inhibitors of Polymerase Kappa | DNA polymerase kappa (Homo sapiens), Q9UBT6 | purified Pol kappa, fluorescent DNA synthesis assay, 10 min | Potency, µM (doses to about 107 µM), for the others: top-dose activity, negative = inhibition, actives largely listed as inhibitors | 400,000 compounds, 0.53% hits; also: % is scaled to controls: 0 for no effect and ±100 for the full control effect
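10 nM Pol kappa preincubated 15 min at room temperature with compounds, then reaction started with substrate at 50 nM final. Fluorescence read kinetically at 0 and 10 min; buffer-only wells served as negative control.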
POLH inh – qHTS for Inhibitors of Polymerase Eta; AID 588591, 2011; DNA polymerase eta (Homo sapiens), Q9Y253; 390,000 compounds, 1.2% hits; recombinant Pol eta, fluorescent DNA replication assay; Potency, µM (series often up to 114 µM), inactives show at the top dose activity change, negative = inhibition, hits mostly inhibitors; also: % is scaled to controls: 0 for no effect and ±100 for the full control effect
Target sequence (Q9Y253 whole entry, looked up): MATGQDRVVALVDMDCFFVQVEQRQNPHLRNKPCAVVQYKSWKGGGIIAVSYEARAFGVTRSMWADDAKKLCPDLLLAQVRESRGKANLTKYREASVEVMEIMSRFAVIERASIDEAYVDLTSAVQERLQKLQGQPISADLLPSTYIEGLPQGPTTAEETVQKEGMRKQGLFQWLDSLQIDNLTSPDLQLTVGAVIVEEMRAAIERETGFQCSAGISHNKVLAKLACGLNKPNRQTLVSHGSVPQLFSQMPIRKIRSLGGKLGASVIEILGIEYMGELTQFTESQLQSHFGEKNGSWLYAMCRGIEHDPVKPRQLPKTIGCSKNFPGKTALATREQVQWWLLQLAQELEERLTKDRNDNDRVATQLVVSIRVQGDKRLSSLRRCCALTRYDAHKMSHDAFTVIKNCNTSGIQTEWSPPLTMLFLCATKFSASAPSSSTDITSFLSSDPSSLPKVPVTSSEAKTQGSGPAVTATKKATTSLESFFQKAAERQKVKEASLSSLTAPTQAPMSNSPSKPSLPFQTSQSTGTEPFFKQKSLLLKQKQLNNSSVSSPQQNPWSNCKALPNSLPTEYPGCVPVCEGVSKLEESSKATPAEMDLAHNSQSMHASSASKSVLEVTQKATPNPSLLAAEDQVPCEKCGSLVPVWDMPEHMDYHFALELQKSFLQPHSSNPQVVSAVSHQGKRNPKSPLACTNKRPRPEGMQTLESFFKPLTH
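Pol eta at 10 nM preincubated with compounds 15 min at room temperature; reaction started with fluorescent substrate (50 nM final) and read kinetically at 0 and 10 min.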
POLI inh – qHTS for Inhibitors of Polymerase Iota | Pol iota fluorescent replication assay, 10 min | Potency, µM (titrated, usually from 115 µM), without a hit: at the highest dose activity, negative = inhibition, hits mostly inhibitors | 390,000 compounds, 1% hits | AID 588590, 2011
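Fluorescent replication assay read twice, at 0 min and 10 min after adding 50 nM (final) substrate. Enzyme (10 nM) and compounds were first incubated 15 min at room temperature; enzyme-free buffer wells were negative controls.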
WRN inhibitor – qHTS for Inhibitors of WRN Helicase. WRN helicase unwinding, fluorescent forked duplex, kinetic. Potency, µM (titrated, usually from 114 µM), inactives show at the top dose activity change, negative = inhibition, hits mostly inhibitors. 360,000 compounds, 0.46% hits. AID 651768, 2012; also: % is scaled to controls: 0 for no effect and ±100 for the full control effect; nearly all actives have a fitted effect of over 55% in size
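Enzyme (20 nM final) and test compound sit together 15 min at room temperature before substrate addition. Substrate is a single-forked duplex oligonucleotide (100 nM) labelled with fluorophore and quencher, with 2 mM ATP; helicase unwinding raises red fluorescence, read kinetically.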
* marks the source's active call; other numbers are inactive results; ? = inconclusive; nt = not tested or not shown; ! = not confirmed by another sample; [ ] = dose if it differs, or a comment. Calls follow the shape of the dose curve; as a rule, active = well fitted curve in the direction sought with a large enough effect; inconclusive = small, poorly fitted or top-dose-only effect, or another doubt; inactive = no such curve, though single readings can be large; an effect the other way counts as inactive or inconclusive. Potency is read from the fitted curve at half-maximal effect.

SMILES | POLB inh | POLK inh | POLH inh | POLI inh | WRN inhibitor
CCN(CC)c1ccc(N=Cc2ccc([N+](=O)[O-])o2)cc1 | ? | ? | ? | 16µM* | ?
CCc1nn2c(=O)cc(COC(=O)c3ccccc3NC(=O)C3CCCCC3)nc2s1 | -2% | -10%[60.1 µM] | -3% | -29% | nt
O=C(O)c1ccccc1C(=O)Nc1n[nH]c(=S)s1 | 22µM* | -26% | -12% | -6% | -15%
O=c1oc2c(O)c(O)cc3c(=O)oc4c(O)c(O)cc1c4c23 | 0.16µM* | 0.79µM*! | 0.79µM* | 1.1µM*! | nt
COc1ccc(CNC(=O)C(=O)NCC(c2cccs2)S(=O)(=O)c2cccs2)cc1 (stereo unspecified) | -2% | -13%[60.1 µM] | -23% | 17% | nt
C(=C\c1ccccn1)/c1ccccc1 | nt | -15% | nt | 30% | nt
CN(C)c1ccc(NC(=O)CN2CCN(CC(=O)Nc3ccc(Br)cc3)CC2)cc1 | 5% | -7%[60.1 µM] | -9% | 20% | nt
COc1ccc(/C=C2\C(=O)ON=C2c2cccc([N+](=O)[O-])c2)cc1 | 12% | nt | nt | nt | nt
CCN(CC)c1ccc(C(=O)NNC(=O)CCl)cc1 | -6% | 4% | -1% | 3% | -11%[57.1 µM]
O=C(CCCN1C(=O)/C(=C/c2cccs2)SC1=S)NNC(=O)c1ccncc1 | 25µM* | -6% | ? | ? | -20%
Cc1cc(N)c2ccccc2[n+]1CCCCCCCCCC[n+]1c(C)cc(N)c2ccccc21 | 32µM* | ? | -11%[57.1 µM] | ? | nt
COc1ccc(-c2csc(Nc3ccc(S(=O)(=O)Nc4cc(C)on4)cc3)n2)cc1C | ? | 4% | 89µM* | 2% | -11%
Nc1cc(C(=O)O)c(N)c2c1C(=O)c1ccccc1C2=O | ? | ? | 20µM* | 20µM* | ?
CC(NS(=O)(=O)c1ccccc1[N+](=O)[O-])c1ccccn1 (stereo unspecified) | nt | -20% | nt | 22% | nt
Cc1cc(=O)n(CC(=O)NC(C)c2ccccc2)c2c1c(C)nn2-c1cccc(F)c1 (stereo unspecified) | 22µM* | -41% | -5% | ? | nt
COc1ccc(/C=N/Nc2ncc(-c3ccccc3)cn2)c(OC)c1 | ? | -9% | -27% | 25µM* | -8%[11.6 µM]
CN(C)/C=C/C(=O)c1ccc2noc(-c3ccccc3)c2c1 | ? | -18% | ? | 79µM* | 2%[11.6 µM]
O=S(=O)(O)c1cc(O)c2c(N=Nc3ccc(Nc4ccccc4)c4c(S(=O)(=O)O)cccc34)cc(S(=O)(=O)O)cc2c1 | nt | 3.2µM* | nt | nt | nt
COc1cc(/C=C2\C(=N)N3N=C(C)SC3=NC2=O)cc(Cl)c1OCCOc1ccc(NC(C)=O)cc1 | 3% | -2%[60.1 µM] | 89µM* | ? | -13%[11.6 µM]
COc1cccc(CN2CC34CC(c5ccc(C(C)=O)cc5)C(CC3S2(=O)=O)O4)c1 (stereo unspecified) | nt | -3% | nt | -18% | nt
C[C@@]1(C(=O)O)NCCc2cc(O)c(O)cc21 | nt | 1.8µM* | nt | nt | nt
CC(C)Nc1nc(NC(C)C)nc(Nn2cnnc2)n1 | -1% | -21% | 2% | -11% | -4%
CCN(CC)S(=O)(=O)c1ccc(C(=O)NCc2ccc3c(c2)cc(C)n3C)cc1 | 0% | -30% | -20% | ? | 50µM*
COc1ccccc1NC(=O)CSc1nc2ncccc2[nH]1 | 35µM* | -7% | -8% | 28% | 1%
CCc1ccc(NC(=O)C(C)Sc2nc(-c3ccco3)c(C#N)c(=O)[nH]2)cc1 (stereo unspecified) | -17% | -39% | 18µM* | ? | ?
SMILES | POLB inh | POLK inh | POLH inh | POLI inh | WRN inhibitor
COc1ccc(NC(=S)Nc2ccc3nsnc3c2)cc1 | 0% | 0% | 7.1µM* | 3.5µM* | ?
Cc1ccc(-c2csc3ncnc(OCC(=O)NC(=O)NCc4ccco4)c23)cc1 | 40µM* | -32% | 79µM* | ? | -10%[57.1 µM]
CCc1cc2c(=O)n(Cc3ccco3)c(SCc3c(C)noc3C)nc2s1 | 0% | -12% | -19% | 14µM* | -28%
COc1[nH]c(/N=C/c2ccco2)c(C#N)c1C#N | nt | -5% | nt | 71µM* | nt
COc1ccc(/C=C/C(=O)c2ccc([N+](=O)[O-])o2)cc1OC | nt | 5% | ? | 8.9µM* | -22%
CCc1ccccc1NC(=O)Cn1nnc(C(=O)NCc2cccc(OC)c2)c1N | ? | -31% | -23% | ? | 5%[11.6 µM]
C=C1C(=O)O[C@@H]2C[C@@H](C)[C@@H]3C=CC(=O)[C@@]3(C)[C@@H](OC(C)=O)[C@H]12 | -4% | 2% | 45µM* | ? | -8%[11.6 µM]
C=Cc1ccc(Cn2c(C(=O)O)c(CNC3CCCCC3)c3ccc(OC)cc32)cc1 | 35µM* | -22% | ? | ? | nt
Cc1cc(C)cc(NC(=O)Cn2nnc(C(=O)NCCc3ccccc3)c2N)c1 | ? | -24% | -13% | ? | -9%[11.6 µM]
Cc1ccc2nc(CN3CCN(C(=O)Nc4ccc(C)c(F)c4)CC3)oc2c1 | -8% | -4%[60.1 µM] | -12% | ? | nt
Cc1nn(-c2ccccc2)c(C)c1/C=N/NC(=O)c1cc(O)cc(O)c1 | 10% | 5% | -16% | 60% | 1%
C=CCOc1cccc(C2/C(=C(/O)c3ccc4c(c3)CC(C)O4)C(=O)C(=O)N2CCN2CCOCC2)c1 (stereo unspecified) | -19% | -14% | -3% | 89µM* | -1%[11.6 µM]
Cn1c2ccccc2n2c(=O)cc(-c3ccccc3)c(C#N)c12 | 45µM* | -7% | -1% | 97% | ?
CCCCCCCCCCCCCCCC(=O)N[C@@H](COP(=O)(O)O)C(=O)O | nt | 27µM*! | nt | nt | nt
CN(C)c1ccc(-c2cc(C3C4C=CCCC4(C)C(=O)N3Cc3ccccc3)ccc2F)cc1 (stereo unspecified) | nt | 10% | nt | 33% | nt
CN(C)c1ccc(/C=C/c2cc[n+](C)c3ccc4ccccc4c23)cc1 | nt | -34% | nt | -8% | nt
CC(=O)OCC(NC(=O)C(CCCCNC(=O)OCc1ccccc1)NC(=O)OC(C)(C)C)C1OC(n2cc(F)c(=O)[nH]c2=O)C(OC(C)=O)C1OC(C)=O (stereo unspecified) | nt | -3% | nt | 10% | nt
CC(C)c1ccc(S(=O)(=O)Nc2cc3c(cc2NCc2ccccc2)n(C)c(=O)n3C)cc1 | 0% | -9% | -22% | 7% | nt
NCCCC[C@H](NC(=O)[C@H](CCCN=C(N)N)NC(=O)[C@H](CO)NC(=O)[C@H](CCCN=C(N)N)NC(=O)[C@@H](N)Cc1ccc(O)cc1)C(=O)N[C@@H](Cc1ccc(O)cc1)C(=O)N[C@@H](CO)C(=O)N[C@@H](CO)C(=O)N[C@@H](Cc1c[nH]c2ccccc12)C(=O)N[C@@H](Cc1ccc(O)cc1)C(=O)O | nt | 6%[60.1 µM] | nt | nt | nt
Cc1cc(-c2n[nH]c(=S)n2/N=C/c2ccc(Cl)c([N+](=O)[O-])c2)n[nH]1 | 12% | -16% | -10% | -10% | -16%
C#CCOCCOCCOCCNc1nc(N2CCN(C(=O)Cn3cc(CCCN=C(N)N)nn3)CC2)nc(N2CCN(C(=O)[C@H](C)n3cc(CCCN=C(N)N)nn3)CC2)n1 | 40µM* | ? | -15% | ? | 1%
Cc1ccc2c(c1)-c1nc(-c3ccc4c(c3)NC(=O)CO4)cc(-c3ccc(F)cc3)c1CO2 | 16% | 8% | -12% | 26% | nt
COc1cccc(NC(=O)Cn2nc(N3CCN(c4ccccc4)CC3)ccc2=O)c1 | 16% | -19% | -13% | -18% | nt
CCOC(=O)[C@H](Cc1ccc(O)cc1)NC(=O)c1ccccc1 | nt | 20%[60.1 µM] | nt | nt | nt
COC(=O)c1c(C)sc(-c2c(-c3ccc4c(c3)OCCO4)[nH]c3c2c(=O)n(C)c(=O)n3C)c1O | 1% | -17% | nt | 6% | nt
CNC(=O)[C@]1(C(F)(F)F)C[C@H](CCC2CCCCC2)CCCO1 | nt | 6% | nt | 12% | nt
